Measured values published in PubChem BioAssay (Tox21).
Inconclusive results are not listed. Some structures have more than one record in an assay (separate samples or runs), and their calls can disagree. Activity calls are given as the source filed them. Unless noted, calls follow the shape of the full dose curve.

Molecular target: Estrogen receptor (Homo sapiens) (UniProt P03372)
Experiment: qHTS assay to identify small molecule agonists of the estrogen receptor alpha (ER-alpha) signaling pathway (AID 743075);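 also: HEK293 GripTite cells with ER-alpha and UAS-driven beta-lactamase reporter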
Details: HEK293 ER-alpha-UAS-bla, beta-lactamase FRET ratio, 18 h; series mostly up to 70.1 µM; activation: at the top concentration
% is scaled to controls: 0 for no effect and ±100 for the full control effect.

Sequence of Estrogen receptor (Homo sapiens) (P03372 whole entry, looked up): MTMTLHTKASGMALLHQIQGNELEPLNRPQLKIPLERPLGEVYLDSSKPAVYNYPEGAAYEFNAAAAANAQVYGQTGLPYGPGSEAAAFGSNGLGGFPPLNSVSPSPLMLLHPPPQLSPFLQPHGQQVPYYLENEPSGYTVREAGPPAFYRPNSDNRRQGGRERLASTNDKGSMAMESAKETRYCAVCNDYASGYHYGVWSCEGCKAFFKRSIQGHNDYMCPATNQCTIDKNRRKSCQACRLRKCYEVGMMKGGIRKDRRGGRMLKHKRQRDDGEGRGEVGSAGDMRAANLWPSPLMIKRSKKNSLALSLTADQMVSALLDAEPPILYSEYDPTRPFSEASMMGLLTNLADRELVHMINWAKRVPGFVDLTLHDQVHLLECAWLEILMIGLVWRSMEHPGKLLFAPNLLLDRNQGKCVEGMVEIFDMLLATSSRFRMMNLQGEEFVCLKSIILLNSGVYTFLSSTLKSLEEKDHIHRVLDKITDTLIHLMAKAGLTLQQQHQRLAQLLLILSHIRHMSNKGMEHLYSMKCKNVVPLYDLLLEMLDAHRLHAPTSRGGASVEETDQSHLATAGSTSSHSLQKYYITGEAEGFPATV

Structure (SMILES) | activation | outcome
CCN(CCCc1ccccc1)CCCc1ccccc1 | -2.1% [at 32.9 µM] (inactive) | 
CC(C)S | -0.347% [at 79.1 µM] (inactive) | 
O=S(=O)(O)C(F)(F)F | 0.427% (inactive) | 
COc1ccc(S(=O)(=O)Nc2nnc(CC(C)C)s2)cc1 |  | inactive
C[C@]12C(=O)OC(=O)[C@H]1[C@H]1C=C[C@@H]2C1 | 1.04% [at 79.1 µM] (inactive) | 
O=c1[nH]c(=O)n([C@H]2C[C@H](O)[C@@H](CO)O2)cc1C(F)(F)F | 5.79% (inactive) | 
CC(C)(CO)[C@@H](O)C(=O)NCCC(=O)O |  | inactive
O=c1oc2c(O)c(O)cc3c(=O)oc4c(O)c(O)cc1c4c23 | -1.4% (inactive) | 
O=C(O)c1ccccc1Nc1cc(Cl)ccc1C(=O)O | -2.35% (inactive) | 
Cc1cccc(C)c1NC(=O)CN1CCCCCC1 | -1.25% (inactive) | 
CCOC(=O)C1CC(=O)C(=C(O)C2CC2)C(=O)C1 (stereo not given) | -3.53% (inactive) | 
Oc1ccccc1F | -1.39% (inactive) | 
CCc1cc(Cl)c(OC)c(C(=O)NC[C@@H]2CCCN2CC)c1O |  | inactive
FC(F)(F)c1ccccc1 | 3.3% (inactive) | 
CN1CCN(c2c(F)cc3c(=O)c(C(=O)O)cn4c3c2SCC4)CC1 | 2.61% (inactive) | 
CC/C=C\CCOC(=O)CCCCC | 1.61% (inactive) | 

Molecular target: Estrogen receptor (Homo sapiens) (UniProt P03372)
Experiment: qHTS assay to identify small molecule agonists of the estrogen receptor alpha (ER-alpha) signaling pathway using the BG1 cell line (AID 743079; active = well fitted activation curve with a large enough effect in the repeat runs; also: nearly all actives have a fitted effect of over 20% in size; also: potency is read from the fitted curve at half-maximal effect)
Details: BG1Luc4E2 cells, ERE-luciferase agonist, 22 h; series mostly up to 70.3 µM; activation: at the top concentration

Structure (SMILES) | activation | Potency
CCN(CCCc1ccccc1)CCCc1ccccc1 | -4.38% [at 32.5 µM] (inactive) | 
CC(C)S | -7.44% [at 95 µM] (inactive) | 
COc1ccc(S(=O)(=O)Nc2nnc(CC(C)C)s2)cc1 |  | inactive
CC(C)(CO)[C@@H](O)C(=O)NCCC(=O)O |  | inactive
O=c1oc2c(O)c(O)cc3c(=O)oc4c(O)c(O)cc1c4c23 | 1.54% (inactive) | 
O=C(O)c1ccccc1Nc1cc(Cl)ccc1C(=O)O | -10.5% (inactive) | 
Cc1cccc(C)c1NC(=O)CN1CCCCCC1 | 0.585% (inactive) | 
CCOC(=O)C1CC(=O)C(=C(O)C2CC2)C(=O)C1 (stereo not given) | 2.61% (inactive) | 
Oc1ccccc1F | -5.79% (inactive) | 
CCc1cc(Cl)c(OC)c(C(=O)NC[C@@H]2CCCN2CC)c1O |  | 10.6 µM (active) and inactive
FC(F)(F)c1ccccc1 | 0.0096% (inactive) | 
CN1CCN(c2c(F)cc3c(=O)c(C(=O)O)cn4c3c2SCC4)CC1 | -11.9% (inactive) | 
CC/C=C\CCOC(=O)CCCCC | 0.361% (inactive) | 

Test system: not listed separately
Experiment: qHTS assay to identify small molecule antagonists of the estrogen receptor alpha (ER-alpha) signaling pathway using the BG1 cell line (AID 743080); also: nearly all actives have a fitted effect of over 25% in size
Details: BG1Luc4E2 ERE-luciferase antagonist mode, luminescence; series mostly up to 70.3 µM; activity change, negative = inhibition: at the top concentration
Outline: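 Antagonist mode: compounds in DMSO were pinned onto BG1-Luc-4E2 cells alongside 17beta-estradiol agonist, incubated 21.5 h, and ERE-driven luciferase measured with ONE-Glo. Cytotoxicity was multiplexed using CellTiter-Fluor fluorescence.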

Structure (SMILES) | activity change, negative = inhibition | outcome
CCN(CCCc1ccccc1)CCCc1ccccc1 | 10.5% [at 32.5 µM] (inactive) | 
CC(C)S | -4.44% [at 95 µM] (inactive) | 
O=S(=O)(O)C(F)(F)F | -0.141% (inactive) | 
COc1ccc(S(=O)(=O)Nc2nnc(CC(C)C)s2)cc1 |  | inactive
C[C@]12C(=O)OC(=O)[C@H]1[C@H]1C=C[C@@H]2C1 | -2.7% [at 95 µM] (inactive) | 
O=c1[nH]c(=O)n([C@H]2C[C@H](O)[C@@H](CO)O2)cc1C(F)(F)F | -17.3% (inactive) | 
CC(C)(CO)[C@@H](O)C(=O)NCCC(=O)O | -0.459% [at 95 µM] (inactive) | 
O=c1oc2c(O)c(O)cc3c(=O)oc4c(O)c(O)cc1c4c23 | -21.3% (inactive) | 
O=C(O)c1ccccc1Nc1cc(Cl)ccc1C(=O)O | 6.63% (inactive) | 
Cc1cccc(C)c1NC(=O)CN1CCCCCC1 | -4.75% (inactive) | 
CCOC(=O)C1CC(=O)C(=C(O)C2CC2)C(=O)C1 (stereo not given) | 0.607% (inactive) | 
Oc1ccccc1F | -0.709% (inactive) | 
CCc1cc(Cl)c(OC)c(C(=O)NC[C@@H]2CCCN2CC)c1O |  | inactive
FC(F)(F)c1ccccc1 | 2.28% (inactive) | 
CN1CCN(c2c(F)cc3c(=O)c(C(=O)O)cn4c3c2SCC4)CC1 | 3.98% (inactive) | 
CC/C=C\CCOC(=O)CCCCC | -1.62% (inactive) | 
